According to PubChem BioAssay (NCATS):
Records with an inconclusive call do not appear. A number with no mark means an inactive call. Active and inactive are the calls of the source. Calls come from the whole dose curve; as a rule, active = well fitted cell-killing curve with a large enough effect; inconclusive = small, poorly fitted or top-dose-only effect, or effect the other way; inactive = no such curve, though single readings can be large or run the other way.
Potency is the fitted concentration of half-maximal effect.

Experiment: Quantitative highthroughput screen to assess conditional lethalithy of SEM cells grown in RPMI1640 with unreated serum (RPMI+s) (AID 1963883); note: nearly all actives have a fitted effect of over 35% in size
Conditions: SEM B-ALL cells, CellTiter-Glo viability, 48 h; series mostly up to 45.8 µM; viability: at the top concentration
Excerpt: Assay Provider: Jason Cantor Ph.D.
Department of Biochemistry
University of Wisconsin-Madison, Madison, WI, USA
Chemical screening studies have identified drug sensitivities across hundreds of cancer cell lines but most putative therapeutics fail to translate. Discovery and development of drug candidates in models that more accurately reflect nutrient levels in human blood is a major challenge. Here we performed high-throughput screens in conventional versus Human Plasma-Like Medium (HPLM) to identify compounds that were "missed" when screening using the artificial culture condition. Sets of conditional anticancer compounds spanned phases of clinical development and included non-oncology drugs were assessed. […] We also traced conditional phenotypes for several chemotherapeutics to availability of HPLM-specific metabolites and confirmed others for compounds whose reported targets are encoded by nonessential genes. Our findings establish generalizable strategies for exploiting conditional lethality in HPLM to reveal therapeutic candidates and mechanisms of action in cancer cells.
Described herein are the results of each viability screens against three cell lines: NOMO1 (an acute myeloid leukemia cell line); P12-Ichikawa (a T-cell acute lymphoblastic leukemia); and SEM (a B-cell ALL). Each assay was screened using 3 different cell culture media: homemade human plasma-Like medium with 10% dialyzed fetal bovine serum (HPLM+ds); RPMI1640 with 10% untreated FBS and 5mM glucose (RPMI+s); and RPMI1640 with 10% dialyzed fetal bovine serum and 5 mM glucose (RPMI+ds).
PROTOCOL TABLE (as described by Inglese J, Shamu CE and Guy RK. 2007)
SEQUENCE No. (e.g., 1, 2, 3, etc.); […] (e.g., Cells, Incubation, Reagent, etc.); VALUE and DESCRIPTION.
1; Cells; 5 uL; white, solid bottom 1536-well Greiner assay plate.
2; Compounds; 23 nL; Kalypsis pin tool (Wako USA) equipped with a 1536-well pin head to transfer to the assay plates.
3; Incubation; 48 hours; 37C incubation.
4; Reagent; 3 uL; CellTiter Glo (Promega).
5; Incubation; 5 min, room temperature
6; Detection; Luminescence, Viewlux PerkinElmer.
NOTES (numbers refer to Sequence numbers above)
1. Briefly, 5 ul of cell reagent was dispensed using a Multidrop Combi Dispenser. The NOMO1 and SEM cells were plated at 500 cells/well and the P12-Ichikawa line at 1000 cells/well.
2. After seeding the cells, 23 nL of MIPE 4.1 library compounds (in DMSO) were added to each plate using a Kalypsys 1536 Pintool dispenser. Bortezomib at final concentration of […] and DMSO were added to each plate as positive and negative controls respectively. For each screen, MIPE 4.1 compounds were added over an eleven-point concentration range […] in 3-fold dilutions.
3. Each plate was covered with a stainless steel gasketed lid to prevent evaporation and incubated for 48 hour at 37C, 95% relative humidity, and 5% CO2.
4-5. Three microliter CellTilter-GloTM luminescent substrate mix (Promega) reagent was added to the assay plate and incubated at room temperature for 5 min.
6. The luminescence signal was measured using a ViewLux (PerkinElmer) multiplate reader with a 2 second exposure time per plate. Data for each compound were normalized as percent viability such that measurements for DMSO and the empty well controls in each plate were defined as 100% and 0%, respectively.
With `CC(C)c1cccc(C(C)C)c1O` the “viability” value was 97.8%.
In the case of `Cc1cc(SCc2sc(-c3ccc(C(F)(F)F)c(F)c3)nc2C)ccc1OCC(=O)O`, the “viability” value is reported as 105%.
With `O=C1C=CC[C@@H]2[C@H]3CCCN4CCC[C@@H](CN12)[C@@H]34` the “viability” value was 106%.
In the case of `C=C[C@@H]1CN2CCC1C[C@@H]2[C@@H](O)c1ccnc2ccccc12` (stereo not given in full), the Potency is reported as 16.6 µM (active).
With `COC1(CS(=O)c2ccccc2)CCN(CCc2c[nH]c3ccc(F)cc23)CC1` (stereo not given) the “viability” value was 95.3%.
In the case of `O=S(=O)(CC1CS1)c1ccc(Oc2ccccc2)cc1` (stereo not given), the Potency is reported as 20.9 µM (active).
With `CC(=Cc1csc(C)n1)[C@@H]1C[C@H]2O[C@@H]2CCC[C@H](C)[C@@H](O)[C@@H](C)C(=O)C(C)(C)[C@@H](O)CC(=O)O1` the “viability” value was 11.1%.
With `COc1ccc2c(c1)[C@]13CCCCC1C(C2)N(C)CC3` (stereo not given in full) the “viability” value was 103%.
In the case of `CC(C)(C)c1cc(C=C(C#N)C#N)cc(Br)c1O`, the “viability” value is reported as 100%.
With `Cc1c(N)nc([C@H](CC(N)=O)NC[C@@H](N)C(N)=O)nc1C(=O)N[C@H](C(=O)N[C@@H](C)[C@H](O)[C@@H](C)C(=O)N[C@@H](C(=O)NCCc1nc(-c2nc(C(=O)NCCC[S+](C)C)cs2)cs1)[C@@H](C)O)C(O[C@H]1O[C@H](CO)[C@H](O)[C@@H](O)[C@@H]1O[C@H]1O[C@H](CO)[C@@H](O)[C@H](OC(N)=O)[C@H]1O)c1cnc[nH]1` (stereo not given in full) the Potency was 3.32 µM (active).
For `COc1cc(C(=O)N2CC[C@@H](O)[C@@H](N)C2)cc2nc(-c3cc4ccccc4n3CC3CC3)n(C)c12`, the Potency was 0.186 µM (active).
With `COC1=C[C@@H]2[C@@H]3Cc4ccc(OC)c(O)c4[C@]2(CCN3C)CC1=O` the “viability” value was 96%.
With `COC[C@@H](NC(C)=O)C(=O)NCc1ccccc1` the “viability” value was 101%.
For `C[C@@H]1[C@@H](C(=O)C[C@H]2O[C@@H]3O[C@]4(C)CC[C@@H]5[C@H](C)CC[C@@H]([C@H]2C)[C@@]35OO4)O[C@@H]2O[C@]3(C)CC[C@H]4[C@H](C)CC[C@@H]1[C@@]24OO3`, the Potency was 14.8 µM (active).
With `CCN1CCN(C(=O)Cc2ccc(Nc3ncc(F)c(Nc4ccc(C(=O)Nc5ccccc5Cl)cc4)n3)cc2)CC1` the Potency was 5.9 µM (active).
With `CCOc1ccccc1-n1c(C(C)N2CCN(C(=O)COc3ccc(Cl)cc3)CC2)nc2ccccc2c1=O` (stereo not given) the Potency was 0.417 µM (active).
In the case of `CC(=O)OCC1=C(C(=O)O)N2C(=O)[C@@H](N)[C@@H]2SC1`, the “viability” value is reported as 83.3%.
For `C[C@]12Cc3cn[nH]c3C[C@@H]1CC[C@@H]1[C@H]2CC[C@@]2(C)[C@H]1CC[C@]2(C)O`, the “viability” value was 102%.
In the case of `CNC(=O)N1N=C(c2ccc(N)cc2)c2cc3c(cc2CC1C)OCO3` (stereo not given), the Potency is reported as 8.33 µM (active).
With `CCOC(=O)c1cncn1[C@H](C)c1ccccc1` the “viability” value was 99.8%.
For `C#C[C@]1(O)C=C[C@@H]2[C@@H]3CCC4=CC(=O)CC[C@@H]4[C@H]3CC[C@@]21CC`, the “viability” value was 97.7%.
For `O=P1(NCCCl)OCCCN1CCCl` (stereo not given), the Potency was 14.8 µM (active).
With `C[C@@H]1CC[C@@]2(OC1)O[C@H]1C[C@H]3[C@@H]4CC=C5C[C@@H](O[C@@H]6O[C@H](CO)[C@@H](O[C@@H]7O[C@@H](C)[C@H](O)[C@@H](O)[C@@H]7O)[C@H](O)[C@@H]6O[C@@H]6O[C@@H](C)[C@H](O)[C@@H](O)[C@@H]6O)CC[C@]5(C)[C@@H]4CC[C@]3(C)[C@@H]1[C@H]2C` the Potency was 14.8 µM (active).
In the case of `CCNC(=O)C[C@@H]1N=C(c2ccc(Cl)cc2)c2cc(OC)ccc2-n2c(C)nnc21`, the Potency is reported as 1.05 µM (active).
With `C[C@H]([C@H](O)CCC(C)(C)O)[C@H]1CC[C@@]2(O)C3=CC(=O)[C@@H]4C[C@@H](O)[C@@H](O)C[C@]4(C)[C@@H]3CC[C@]12C` the “viability” value was 88.2%.
In the case of `CC(C)(O)C=CC(=O)[C@](C)(O)[C@H]1[C@H](O)C[C@]2(C)[C@@H]3CC=C4[C@@H](C=C(O)C(=O)C4(C)C)[C@]3(C)C(=O)C[C@@]12C`, the Potency is reported as 0.0469 µM (active).
With `c1ccc2c(CN3CCNCC3)cccc2c1` the “viability” value was 95.2%.
For `O=P1(N(CCCl)CCCl)NCCCO1` (stereo not given), the Potency was 8.33 µM (active).
For `COc1ccc(C(=O)c2c(C)n(CCN3CCOCC3)c3ccccc23)cc1`, the “viability” value was 78.9%.
For `CCN(CC)C(=O)c1ccc(C2=CC3(CCNCC3)Oc3cccc(O)c32)cc1`, the “viability” value was 80.2%.
With `Cc1ncc(OC[C@@]2(c3cccc(F)c3)C[C@H]2C(=O)Nc2ccc(F)cn2)c(C)n1` the “viability” value was 85.6%.
With `CN[C@@H]1Cc2cccc3[nH]c(=O)n(c23)C1` the “viability” value was 106%.
With `Cc1ccccc1-n1c(Cn2cnc3c(N)ncnc32)nc2cccc(C)c2c1=O` the Potency was 1.18 µM (active).
With `COC(=O)[C@@H](N)CCCN=C(N)N[N+](=O)[O-]` the “viability” value was 102%.
For `O=C(Oc1ccc([N+](=O)[O-])cc1)N1CCN(Cc2cccc(Oc3ccccc3)c2)CC1`, the “viability” value was 95.4%.
In the case of `CC(C)N(CCNC(=O)CN1CCCC1=O)C(C)C`, the “viability” value is reported as 85%.
With `O=C1CC[C@@]2(O)[C@H]3Cc4ccc(O)c5c4[C@@]2(CCN3CC2CC2)[C@H]1O5` the “viability” value was 102%.
With `C=CCON=C(C[C@H]1O[C@@H]2O[C@]3(C)CC[C@@H]4[C@H](C)CC[C@@H]([C@H]1C)[C@@]24OO3)[C@H]1O[C@@H]2O[C@]3(C)CC[C@H]4[C@H](C)CC[C@@H]([C@@H]1C)[C@@]24OO3` the Potency was 1.05 µM (active).
With `C[C@@]12OC(=O)[C@]1([C@@H](O)[C@@H]1C=CCCC1)NC(=O)[C@H]2CCCl` the Potency was 0.0526 µM (active).
With `C[C@]12CC[C@H](O)CC1=CC[C@H]1[C@H]3CCC(=O)[C@@]3(C)CC[C@@H]12` the “viability” value was 91.3%.
